This is part of a sample that, as a whole, favours compounds with a hit. Of some 83,000 tested, about 20% had one in any assay.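 Results are percent growth after 48 hours of single-concentration exposure. 100 means growth as in untreated cells, lower positive values show inhibition; negative values down to -100 show cell death.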 A number with no mark means an inactive call. Activity calls are given as the source filed them.
These compounds were tested on CCRF-CEM leukemia (assay: NCI-60 one-dose screen, 48 h (100 = growth as untreated, 0 = no growth, -100 = all killed)). Details: 10 µM unless noted.
Method: Growth inhibition of the CCRF-CEM human tumor cell line is measured as a screen for anti-cancer activity. Cells are grown in 96 well plates and exposed to the test compound for 48 hours. Compounds are tested at a single concentration, which is 10^-5 M for most compounds. The reported endpoint is percent growth (GI% or GIPRCNT), where numbers from 0 - 100% represent growth inhibition, and numbers from -100% - 0 represent cell death. For example, a value of 40 represents 60% growth inhibition. A value of 0 means no net growth occurred over the course of the experiment. A value of -40 indicates 40% of cells at the beginning of the experiment died by the end of the experiment. A value of -100 means all cells are dead at the end of the experiment.
NCI-60 Human Tumor Cell Lines Screen was performed using the standard one-dose NCI protocol, which is described in more detail at https://dtp.cancer.gov/discovery_development/nci-60/default.htm.
Compounds with GIPRCNT values below 10 were considered active. Activity score was based on GIPRCNT using the following formula: […]
Score is 0 for GIPRCNT values of 100 or above, 50 for GIPRCNT values of 0, and 100 for GIPRCNT values of -100.

| SMILES | growth |
| --- | --- |
| CCn1c(-c2cc3c([nH]c4ccccc43)c(-c3cccc(O)c3)n2)n[nH]c1=S | 28% |
| O=C1c2ccccc2C(=O)c2c1cc1c(c2[N+](=O)[O-])OCO1 | 22.9% |
| Cc1nn(-c2ccccc2)c(N)c1N=C1NC(=O)/C(=C/c2ccc(Br)cc2)S1 | 72.1% |
| COc1cccc(/C=N/NC(=O)c2ccccc2N2CCCC2)c1O | -14% (active) |
| O=C(CSc1nnc(-c2cc(-c3ccccc3)nc3ccccc23)n1-c1ccccc1)Nc1ccc(C(=O)/C=C/c2ccc(Cl)cc2)cc1 | 72.2% |
| COc1cccc(Nc2ncnc3cc(NC(=O)CCl)ccc23)c1 | -26.9% (active) |
| O=C(Nc1cnc(Nc2ccc(N3CCOCC3)nc2)nc1Oc1ccc(C(F)(F)F)cc1)c1ccncc1 | 90.8% |
| CCN1C(=O)N(CC)C2C1NN=c1s/c(=C\c3ccc(C(F)(F)F)cc3)c(=O)n12 (stereo not given) | 5.13% (active) |
| O=C(Cc1ccc(/C=C/C(=O)c2ncc[nH]2)cc1)Nc1cc(C(F)(F)F)cc(C(F)(F)F)c1 | 92.9% |
| C=CN(C(=O)N1CCN(c2cc3c(cc2F)c(=O)c(C(=O)O)cn3C2CC2)CC1)c1nc(-c2ccc(OC)cc2)cs1 | 8.17% (active) |
| NC(=O)c1cnc(Nc2cccc(N)c2)nc1NCCCNC(=O)C1CCC1 | 25.9% |
| CN(Cc1ccccc1)c1nc(Cl)c(C2CC(c3ccccc3)=NN2c2ccccc2)s1 (stereo not given) | 94.3% |
| CC/C(Cc1ccccc1)=C(\c1ccc(OCCCN(C)C)cc1)c1ccc(OC(=O)NCc2ccccc2)cc1 | 58.3% |
| COc1ccc(C(=O)Cn2c(C(=O)c3ccc(OC)cc3)nc3ccccc32)cc1 | 0.632% (active) |
| COc1cc(OC)c2sc(-c3ccc(-n4cncc4-c4cc(OC)c(OC)c(OC)c4)cc3)nc2c1 | 56.6% |
| O=C(CCl)NNc1nccc(Nc2ccc(S(=O)(=O)Nc3ccncc3)cc2)n1 | 23.8% |
| CCC1S/C(=N\N=C(\C)c2cc3cc(Cl)ccc3o2)N(c2ccccc2)C1=O (stereo not given) | -53.2% (active) |
| CC1(C)NCCC[C@]2(C)[C@H]3CC[C@H]4[C@H]5[C@H](C(=O)/C=C/c6cccnc6)CCC[C@]5(CO)CC[C@@]4(C)[C@]3(C)CC[C@@H]12 | 36% |
| Cc1ccc(/C=C/C(=O)Nc2ncc(Cc3ccc(F)cc3)s2)o1 | 45.1% |
| CCN1CCN(CC(=O)Nc2ccc(-c3cn4c(n3)sc3cc(Oc5ccnc(C(=O)NC)c5)ccc34)cc2)CC1 | 44.9% |

| SMILES | growth |
| --- | --- |
| Cc1nnc(-c2ccc3c(c2)nc(/C=C/c2ccccc2)n3C2CCCCC2)o1 | 53.8% |
| COc1ccc2c(c1)c(-c1nc(-c3c[nH]c4ncccc34)cs1)cn2CCCN1CCOCC1 | 13.1% |
| CC[C@]12C=CCN3CC[C@@]4(c5ccc(OC)cc5N(C)[C@H]4[C@@](O)(C(=O)OC)[C@@H]1OC(=O)CCC[P+](c1ccccc1)(c1ccccc1)c1ccccc1)[C@@H]32 | 11.1% |
| Cc1c2cccnc2c(C)c2c1c1cc(CO)ccc1n2C | 29.9% |
| O=C(NC(Cc1nnc2n(Cc3ccccc3)c(=O)c3c4c(sc3n12)CCCC4)c1ccccc1)c1ccccc1 (stereo not given) | 61.9% |
| CS(=O)(=O)Nc1cc(-c2ccc3ncc(C#N)c(Nc4ccc(F)c(Cl)c4)c3c2)cnc1Cl | 0.41% (active) |
| CNC(C)[C@H]1CCC2C3CC=C4C(=O)[C@@H](NC(=O)C=C(C)C)CC[C@]4(C)C3CC[C@@]21C (stereo not given in full) | -20% (active) |
| CN(CCCNC(=O)CCOCCOCCOCCNC(=O)Cc1ccc2ccc3cccc4ccc1c2c34)CCCNc1cc(-c2ccc3ccccc3c2)nc2ccccc12 | -78.6% (active) |
| O=C1/C(=C/c2ccc(F)cc2)CN(C(=O)C(Cl)Cl)C/C1=C\c1ccc(F)cc1 | 2.43% (active) |
| N#C/C(=C\c1ccc(-c2cccc(C(F)(F)F)c2)o1)c1ccccc1 | 97% |
| O=C1Nc2ccccc2C1(c1c[nH]c2ccccc12)c1c[nH]c2ccccc12 | 65% |
| Ic1ccccc1I | 42.6% |
| O=C1/C(=C\c2cccc3nccnc23)SC(=S)N1CCc1ccc(O)cc1 | 67.2% |
| Cc1cccc2c1C[C@@]1(C2=O)C(c2ccc(C(C)(C)C)cc2)=NOS1=O (stereo not given in full) | 83.6% |
| COc1ccc(C2CC(c3cc(OC)c(OC)c(OC)c3)=NO2)cc1OCCCCOc1cc2c(cc1OC)C(=O)N1CCC[C@H]1C=N2 (stereo not given in full) | 69.3% |
| C=C1C(=O)O[C@H]2[C@H]1CC/C(COC(=O)c1cc3cc(Cl)ccc3[nH]1)=C\CC[C@@]1(C)O[C@@H]21 | -24.8% (active) |
| N#CC1=C(N)Oc2ccc3ccccc3c2C1c1ccc([N+](=O)[O-])cc1 (stereo not given) | 63.7% |
| NC(N)=NS(=O)(=O)c1ccc(NC2=C(I)C(=O)c3ncccc3C2=O)cc1 | 107% |
| Cc1c(CN)cc(-c2ccc(Cl)cc2)n1-c1ccccc1 | 81.7% |
| CC1(C)[C@@H](O[C@@H]2OC[C@@H](O[C@@H]3O[C@H](CO)[C@@H](O)[C@H](O)[C@H]3O[C@@H]3OC[C@@H](O)[C@H](O)[C@H]3O)[C@H](O)[C@H]2O[C@@H]2O[C@H](CO)[C@@H](O)[C@H](O)[C@H]2O)CC[C@]2(C)[C@H]3CC[C@]45OC[C@@]6(CC[C@](C)(C=O)C[C@H]64)[C@H](O)C[C@@]5(C)[C@]3(C)CC[C@@H]12 | -40.9% (active) |

Source: PubChem BioAssay (NCI)
